From PubChem BioAssay
The list is not random: actives were taken first. Their share in the collection is about 0.97%.
TLR4-MyD88 BLA: inhibitors of human TLR4-MyD88 binding. HeLa CL3-4 TLR4/MyD88 BLA complementation, FRET ratio. inhibition, % at 8.4 µM. actives 0.18% (n = 200,000). AID 861; in the data active = inhibition above about 25%
NTR1 ag: NTR1 (human) agonism. activation, % at 20 µM. P30989. actives 0.17% (n = 330,000). NTR1-U2OS beta-arrestin-GFP spot imaging, agonist mode;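 active = activation at or above 40% of the spot to cytoplasm intensity ratio, with at least 20 cells analyzed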
Target sequence (P30989 whole entry, looked up): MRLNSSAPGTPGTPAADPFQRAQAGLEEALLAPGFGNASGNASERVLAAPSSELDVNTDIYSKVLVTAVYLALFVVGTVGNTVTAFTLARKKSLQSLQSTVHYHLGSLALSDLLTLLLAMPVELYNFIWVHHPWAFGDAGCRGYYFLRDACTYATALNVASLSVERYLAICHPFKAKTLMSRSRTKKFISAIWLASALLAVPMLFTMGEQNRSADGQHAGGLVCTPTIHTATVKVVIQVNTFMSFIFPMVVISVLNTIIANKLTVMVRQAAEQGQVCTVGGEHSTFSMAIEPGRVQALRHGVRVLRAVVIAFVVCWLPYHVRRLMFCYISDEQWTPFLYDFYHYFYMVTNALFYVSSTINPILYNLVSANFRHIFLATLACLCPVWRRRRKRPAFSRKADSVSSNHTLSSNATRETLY
TLR9-MyD88 inh: inhibitors of human TLR9-MyD88 binding. CHO BLA complementation TLR9-MyD88, CCF4 FRET ratio. inhibition, % at 4.98 µM. actives 0.21% (n = 340,000). AID 504734;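 active = inhibition above the mean over all tested compounds plus 3 SD, cut at about 21% in these data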
A1 inh: inhibitors of the anti-apoptotic protein A1, read as caspase activation. MEF A1-2A-BIM cells, Caspase-Glo 3/7 luminescence, 3 h; percent of clofoctol response, vehicle zero. caspase activation, % (concentration not given with the values). actives 0.066% (n = 330,000). AID 2462;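 active = over half of replicate activation scores above 10%, or exactly half above 10 with the replicate mean above 10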
NOD2 RIPK2 PPI: NOD2-RIPK2 protein interaction inhibition | inhibition, % at 4.98 µM | CHO BLA complementation NOD2-RIPK2, CCF4 ratio | O43353 | actives 0.38% (n = 360,000); in the data active = inhibition above about 21%
Beta2AR agonist: activates human beta-2 adrenergic receptor causing internalization | P07550 | Am2.2-beta2AR cells, FAP receptor internalization, flow cytometry | response, % (concentration not given with the values) | actives 0.43% (n = 340,000);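 active = response above a set limit, near 3 SD of response in nonfluorescent compounds, cut at about 42% in these data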
Hits are given with their value; . = inactive; / = no result given.

SMILES	TLR4-MyD88 BLA	NTR1 ag	TLR9-MyD88 inh	A1 inh	NOD2 RIPK2 PPI	Beta2AR agonist
CCCC1=C(C(=O)OCC)C2(C(=O)Nc3ccc(C)cc32)C(C#N)=C(N)O1 (stereo not drawn)	.	.	.	.	.	.
O=C1NC(=O)N(Cc2ccccc2)C(=O)/C1=C/c1cnn(-c2ccccc2)c1	.	47	/	.	/	/
O=C(O)c1ccc(-n2c(O)c(/C=C3\C=Nc4ccccc43)c(=O)[nH]c2=O)cc1	/	.	.	.	.	.
C[N+](C)(N)CCOC(=O)C(O)(c1ccccc1)C1CCCCC1 (stereo not drawn)	/	.	.	.	.	98
O=C1NC(=O)N(Cc2ccco2)C(=O)/C1=C/c1ccc(-c2cccc([N+](=O)[O-])c2)o1	.	58	.	.	.	.
O=c1[nH]c(O)c(C=Nc2ccccc2Sc2ccccc2)c(=O)[nH]1	/	.	.	.	.	.
COc1ccccc1C=C1C(=O)NC(=S)NC1=O	/	/	.	/	.	.
COCc1cc(C2SCC(=O)Nc3c2c(=O)[nH]n3C(C)C)ccc1OC (stereo not drawn)	.	.	.	.	.	.
COc1ccc(CN2C(=O)NC(=O)/C(=C\c3ccco3)C2=O)cc1	.	.	.	.	.	.
Cc1cc(N(CCCl)CCCl)ccc1C=NNC(=O)c1cccnc1	/	/	.	/	.	.
CC(=O)OC(C)(C)/C=C/C(=O)C(C)(O)C1C(O)CC2(C)C3CC=C4C(CC(O)C(=O)C4(C)C)C3(C)C(=O)CC12C (stereo not drawn)	/	/	.	/	.	.
O=[N+]([O-])c1ccc(N2CCNCC2)cc1NCc1ccco1	.	.	.	.	.	.
Cc1cc(C)cc(N2C(=O)NC(=O)/C(=C\c3cccn3-c3ccc(Cl)cc3)C2=O)c1	.	50	.	.	.	.
O=c1[nH]c(=O)n(-c2cccc(F)c2)c(O)c1/C=C1\C=Nc2ccccc21	/	.	.	.	.	44
CCOP(=O)(OCC)C(NC(=O)c1ccccc1)C(Cl)(Cl)Cl (stereo not drawn)	.	.	.	.	.	.
CCOC(=O)CC1=C(C(=O)OCC)C2(C(=O)Nc3ccccc32)C(C#N)=C(N)O1 (stereo not drawn)	.	.	.	6.5	.	.
ClCCN(CCCl)c1ccc(C2=NCCc3ccccc32)cc1	/	/	.	/	.	.
O=C1NC(=O)N(Cc2ccccc2)C(=O)/C1=C/C=C/c1ccco1	/	.	.	.	.	76
CCn1nc(-c2cccs2)nc2c(=O)n(C)c(=O)nc1-2	/	/	.	/	.	102
CCOP(=O)(OCC)C(c1ccccc1)N(C)C=O (stereo not drawn)	.	.	.	.	58	.
CC[N+](CC)(CC)CCCOC(=O)C(O)(c1ccccc1)C1CCCCC1 (stereo not drawn)	.	.	.	.	.	.
Cc1ccc(/C=C2\C(=O)NC(=S)N(c3ccccc3F)C2=O)s1	.	/	.	.	.	71
CN1C2CCC1CC(OC(=O)CCN1CCCC1)C2 (stereo not drawn)	.	.	.	.	.	.
C=C(C=O)CC1CC(O)[C@]2(C)OC3CC4OC5C[C@]6(C)O[C@]7(C)CCC8OC9C[C@]%10(C)OC%11C(C)=CC(=O)OC%11CC%10OC9C[C@@H](C)C8OC7CC6O[C@]5(C)CC5OC5C4OC3CC2O1 (stereo partly drawn)	.	.	.	.	.	107
COc1ccc(C(=O)OC2C[C@H]3CC[C@@H](C2)N3O)cc1OC (stereo partly drawn)	/	.	.	.	.	62
SMILES	TLR4-MyD88 BLA	NTR1 ag	TLR9-MyD88 inh	A1 inh	NOD2 RIPK2 PPI	Beta2AR agonist
CCCCn1nnnc1C(C1CC1)N1CCC2(CC1)C(=O)NCN2c1ccccc1 (stereo not drawn)	/	/	/	/	.	/
O=C(CCN1CC1)OCCOC(=O)CCN1CC1	/	/	.	/	.	55
CCC(C)C1NC(=O)C(NC(=O)C(CC(C)C)N(C)C(=O)C2CCCN2C(=O)C(C)O)C(C)OC(=O)C(Cc2ccc(OC)cc2)N(C)C(=O)C2CCCN2C(=O)C(CC(C)C)NC(=O)[C@H](C)C(=O)[C@H](C(C)C)OC(=O)CC1O (stereo partly drawn)	/	/	.	/	.	42
O=c1[nH]c(=S)[nH]c(O)c1/C=C1/C=c2ccccc2=N1	/	/	.	.	.	52
CC(=O)OC[C@]12CCC(C)=C[C@H]1O[C@@H]1[C@H](O)[C@@H](OC(C)=O)[C@@]2(C)[C@]12CO2	/	.	.	.	.	103
CC(=O)OC(C)(C)/C=C/C(=O)C(C)(O)C1[C@H](O)C[C@@]2(C)C3CC=C4C(CC[C@@H](O)C4(C)C)[C@]3(CO)C(=O)C[C@]12C (stereo partly drawn)	/	.	.	11	.	52
CC(=O)OC(C)(C)/C=C/C(=O)[C@](C)(O)[C@H]1[C@H](O)C[C@@]2(C)[C@@H]3CC=C4[C@H](C[C@H](O)C(=O)C4(C)C)[C@]3(C)C(=O)C[C@]12C	.	/	.	/	.	68
C=C(CO)CC1CC(O)[C@]2(C)OC3CC4OC5C[C@]6(C)O[C@]7(C)CCC8OC9C[C@]%10(C)OC%11C(C)=CC(=O)OC%11CC%10OC9C[C@@H](C)C8OC7CC6O[C@]5(C)C/C=C\C4OC3CC2O1 (stereo partly drawn)	.	.	.	.	.	.
O=C(NC1CCCCC1)N1C[C@H]2C[C@@H](C1)c1cccc(=O)n1C2	/	.	.	.	.	.
O=c1[nH]c(=O)n(-c2ccc(Br)cc2)c(O)c1C=NCCN1CCCCC1	/	.	.	.	.	.
C/C1=C\[C@@H](C)C/C=C/[C@H]2[C@@H]3O[C@]3(C)[C@@H](C)[C@H]3[C@H](Cc4c[nH]c5ccccc45)NC(=O)[C@]32C(=O)/C=C/C(=O)[C@@H]1O	.	.	.	11	.	72
CC[C@H]1CN2CCC1C[C@H]2[C@H](O)c1ccnc2ccc(OC)cc12 (stereo partly drawn)	/	.	.	.	.	.
O=C1NC(=S)NC(=O)C1=Cc1cccn1-c1ccc(O)cc1	.	/	.	/	.	71
CCOc1ccc(-n2c(-c3cccs3)nc3ccccc3c2=O)cc1	.	.	.	.	.	.
C[C@]12CCC(=O)C[C@@H]1CC[C@@H]1[C@@H]2CC[C@]2(C)[C@@H](O)CC[C@@H]12	/	.	.	/	.	.
CCn1nc(/C=C/c2ccccc2)nc2c(=O)n(C)c(=O)nc1-2	.	.	/	/	.	68
CCOC(=O)C1C2c3ccccc3O[C@@]1(C)N=C1SCC(=O)N12 (stereo partly drawn)	.	.	.	.	.	.
